Unmarked numbers belong to inactive results. For some assays here: Results with a measured potency or affinity are listed apart. The source made the active and inactive calls. Unless noted, how the calls were made is not given here.

Test [1] in a line: antimalarial activity against Dd2 strain (AID 2302;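 active means growth inhibition above 50% at the single 2 µM test dose, taken to imply half-maximal potency below 2 µM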;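 further: 0% = DMSO untreated growth and 100% = chloroquine plus artemisinin killed control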). Conditions: P. falciparum Dd2 in RBCs, LDH growth readout, 72 h; at 2 µM; active compounds read high.
A short description of test [2]: human hepatoma cell viability loss – ATP luminescence, cytotoxicity control for P. falciparum antimalarial project, primary screen (AID 2303;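 active means inhibition above 50%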;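 further: 0% = DMSO wells and 100% = digitonin-killed cells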). Conditions: HepG2 viability, 24-48 h, at 10 µM, active compounds read high.
Test [3] addresses L-lactate dehydrogenase (Plasmodium falciparum (isolate CDC / Honduras)) (UniProt Q27743). In words: PfLDH activity inhibition – cell lysate, 3D7 strain, counter-screen for P. falciparum growth inhibition project (AID 2304).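 Further: 0% = vehicle and 100% = reference inhibitor.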 To be noted: P. falciparum 3D7 crude extract, LDH APAD/NBT absorbance; at 2 µM; active compounds read high.
Test [4] in a line: inhibition of 3D7 malaria parasite growth – strain 3D7 (AID 2306).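 Further: 0% = DMSO wells and 100% = chloroquine plus artemisinin control wells.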 To be noted: P. falciparum 3D7 erythrocytic growth, LDH absorbance, 72 h; at 2 µM; active compounds read high.
The target of test [5] is Calcium-dependent protein kinase 1 (Plasmodium falciparum (isolate 3D7)) (UniProt P62344). In words: PfCDPK1 kinase inhibitors, biochemical, TCAMS library (AID 1159585; cut-off not given, nearly all actives have IC50 up to about 0.98 µM;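 further: inhibitors leave more ATP so luminescence rises with inhibition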). To be noted: recombinant PfCDPK1, Kinase-Glo ATP depletion luminescence. For orientation: Kinase-Glo reads ATP consumption through a luciferase reaction.
Sequence of Calcium-dependent protein kinase 1 (Plasmodium falciparum (isolate 3D7)) (P62344 whole entry, looked up): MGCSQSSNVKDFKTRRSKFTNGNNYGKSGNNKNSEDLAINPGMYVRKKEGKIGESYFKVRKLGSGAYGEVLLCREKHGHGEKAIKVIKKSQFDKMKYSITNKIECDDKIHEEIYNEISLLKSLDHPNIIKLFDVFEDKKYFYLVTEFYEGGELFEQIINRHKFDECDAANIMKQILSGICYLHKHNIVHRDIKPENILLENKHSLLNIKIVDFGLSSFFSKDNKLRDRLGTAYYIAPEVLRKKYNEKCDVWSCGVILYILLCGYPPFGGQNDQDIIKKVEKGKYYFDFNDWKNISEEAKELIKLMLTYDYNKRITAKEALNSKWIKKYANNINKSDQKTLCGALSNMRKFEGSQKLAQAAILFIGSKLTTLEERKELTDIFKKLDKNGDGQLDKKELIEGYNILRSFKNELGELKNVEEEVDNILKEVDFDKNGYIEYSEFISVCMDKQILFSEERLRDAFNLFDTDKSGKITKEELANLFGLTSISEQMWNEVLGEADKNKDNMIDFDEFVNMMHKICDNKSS
For test [6], the target named is Plasmodium falciparum protein kinase 6 (PK6, PF3D7_1337100) (UniProt Q8IDW1). In words: PfPK6 kinase inhibitors, biochemical, TCAMS library (AID 1159586). Conditions: recombinant PfPK6, Kinase-Glo ATP depletion luminescence.
Sequence of Plasmodium falciparum protein kinase 6 (PK6, PF3D7_1337100) (Q8IDW1 1-305): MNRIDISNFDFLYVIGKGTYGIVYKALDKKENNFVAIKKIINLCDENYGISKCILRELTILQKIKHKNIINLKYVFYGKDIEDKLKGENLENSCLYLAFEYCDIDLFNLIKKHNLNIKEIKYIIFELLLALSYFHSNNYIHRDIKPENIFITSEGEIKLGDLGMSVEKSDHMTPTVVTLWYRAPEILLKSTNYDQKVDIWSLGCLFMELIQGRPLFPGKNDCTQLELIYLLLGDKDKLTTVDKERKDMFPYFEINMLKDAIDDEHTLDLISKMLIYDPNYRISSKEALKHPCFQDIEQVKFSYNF
Test [7] concerns the target Protein kinase 7 (PK7), Plasmodium falciparum 3D7 (PF3D7_0213400) (UniProt Q7YTF7). In words: inhibition of Plasmodium PK7 catalytic activity – biochemical, TCAMS antimalarial set, Kinase-Glo luminescence (AID 1159587). To be noted: recombinant PfPK7, Kinase-Glo ATP depletion luminescence.
Test [8] concerns the target Calcium-dependent protein kinase 4 (Plasmodium falciparum (isolate 3D7)) (UniProt Q8IBS5). Put plainly: PfCDPK4 kinase inhibitors, biochemical, TCAMS library (AID 1159588; cut-off not given, nearly all actives have IC50 up to about 0.91 µM). To be noted: recombinant PfCDPK4, Kinase-Glo ATP depletion luminescence.

Sequence of L-lactate dehydrogenase (Plasmodium falciparum (isolate CDC / Honduras)) (Q27743 whole entry, looked up): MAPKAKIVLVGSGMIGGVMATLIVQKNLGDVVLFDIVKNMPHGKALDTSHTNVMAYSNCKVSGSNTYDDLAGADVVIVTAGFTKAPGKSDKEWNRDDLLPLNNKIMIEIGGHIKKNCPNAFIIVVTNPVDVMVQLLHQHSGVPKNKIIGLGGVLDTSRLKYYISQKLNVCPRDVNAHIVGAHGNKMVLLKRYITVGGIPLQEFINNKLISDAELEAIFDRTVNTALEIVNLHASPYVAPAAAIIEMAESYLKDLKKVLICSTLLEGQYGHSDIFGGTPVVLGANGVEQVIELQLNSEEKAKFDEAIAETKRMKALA
Sequence of Calcium-dependent protein kinase 4 (Plasmodium falciparum (isolate 3D7)) (Q8IBS5 whole entry, looked up): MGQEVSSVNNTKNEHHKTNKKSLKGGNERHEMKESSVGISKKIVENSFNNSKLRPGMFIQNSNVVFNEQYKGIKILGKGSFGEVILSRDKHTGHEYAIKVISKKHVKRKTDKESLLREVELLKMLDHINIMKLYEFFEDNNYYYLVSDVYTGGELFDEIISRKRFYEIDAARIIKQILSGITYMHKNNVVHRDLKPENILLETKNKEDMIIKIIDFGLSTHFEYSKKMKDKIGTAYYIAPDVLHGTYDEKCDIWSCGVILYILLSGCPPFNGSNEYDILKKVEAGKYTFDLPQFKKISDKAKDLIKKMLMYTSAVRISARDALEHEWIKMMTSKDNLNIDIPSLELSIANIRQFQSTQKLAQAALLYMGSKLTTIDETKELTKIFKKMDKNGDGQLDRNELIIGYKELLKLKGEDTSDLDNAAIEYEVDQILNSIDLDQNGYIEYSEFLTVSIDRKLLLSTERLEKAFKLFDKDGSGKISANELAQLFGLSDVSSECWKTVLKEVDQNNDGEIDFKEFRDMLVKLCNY
Sequence of Protein kinase 7 (PK7), Plasmodium falciparum 3D7 (PF3D7_0213400) (Q7YTF7 1-343): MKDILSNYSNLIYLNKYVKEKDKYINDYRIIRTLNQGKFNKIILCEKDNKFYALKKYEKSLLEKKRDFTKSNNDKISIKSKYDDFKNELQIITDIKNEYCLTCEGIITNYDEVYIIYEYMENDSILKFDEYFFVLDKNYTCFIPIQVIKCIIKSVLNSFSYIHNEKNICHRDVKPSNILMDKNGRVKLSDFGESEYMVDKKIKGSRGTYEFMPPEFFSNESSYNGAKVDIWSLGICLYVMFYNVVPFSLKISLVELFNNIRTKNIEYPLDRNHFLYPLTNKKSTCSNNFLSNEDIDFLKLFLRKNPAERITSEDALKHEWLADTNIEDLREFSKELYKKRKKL

Take `COC(=O)c1ccc(CC(C)NCC(O)c2ccc(Cl)c(Cl)c2)cc1` (configuration not stated): the results for the growth inhibition in test [1] and in test [4] were 33% and 87% (active), respectively. Besides, the inhibition (commonly the change of the read-out against control, counted positive when it falls) is -1% in test [2] and 0% in test [3]. Moreover, the outcome in test [5], in test [6], in test [7] and in test [8] was inactive.

As for `CC[C@H]1CN2CC[C@@H]1C[C@H]2[C@H](O)c1cc(-c2ccc(Cl)c(Cl)c2)nc2ccc(O)cc12`, the growth inhibition in test [1] is 99% (active); in test [4], 98% (active). Moreover, the inhibition in test [2] is -8%; in test [3], -1%. The result in test [5], in test [6], in test [7] and in test [8] was inactive.

Consider `c1ccc2c(NCCCCCCNc3c4ccccc4nc4ccccc34)c3ccccc3nc2c1`, for which the growth inhibition in test [1] is 80% (active); in test [4], 99% (active). Also, the values for the inhibition in test [2] and in test [3] were 60% (active) and 3%, respectively. For the same molecule, the outcome in test [5], in test [6], in test [7] and in test [8] was inactive.

Consider `CCCCCc1cc(O)c2c(c1)OC(C)(C)CC2C1=CCN(Cc2cnc3ccccc3c2)CC1` (configuration not stated), for which the growth inhibition in test [1] and in test [4] was 98% (active) each time. The results for the inhibition in test [2] and in test [3] were 27% and 0%, respectively. In addition, the outcome in test [5], in test [6], in test [7] and in test [8] was inactive.

Consider `N#Cc1ccc(N(CC(=O)NCCc2ccc(F)cc2)CC2CC2)c2ccccc12`, for which the growth inhibition is 23% in test [1] and 91% (active) in test [4]. The inhibition in test [2] was 28%; in test [3], -2%. For the same molecule, the outcome in test [5], in test [6], in test [7] and in test [8] was inactive.

Consider `CCCc1c(C(=O)NC2CCC(CN3CCC(c4c[nH]c5ccccc45)CC3)CC2)cnn1-c1ccccc1` (configuration not stated), for which the growth inhibition in test [1] is 7%; in test [4] it was 92% (active). In addition, the values for the inhibition in test [2] and in test [3] were 33% and -1%, respectively. Moreover, the result in test [5], in test [6], in test [7] and in test [8] was inactive.

`COC(=O)C(C)(C)c1ccc(CC(C)NCC(O)c2cccc(C(F)(F)F)c2)cc1` (configuration not stated): the values for the growth inhibition in test [1] and in test [4] were 98% (active) and 99% (active), respectively. Besides, the inhibition is 6% in test [2] and -7% in test [3]. Besides, the outcome in test [5], in test [6], in test [7] and in test [8] was inactive.

For `CC(=O)N(Cc1cccc(-c2cccc(CNCc3ccc4c(c3)OCO4)c2)c1)C1CCN(Cc2ccccc2)CC1`, the growth inhibition in test [1] was 21%; in test [4], 95% (active). Moreover, the inhibition in test [2] is 16%; in test [3], -5%. In addition, the result in test [5], in test [6], in test [7] and in test [8] was inactive.

Take `c1ccc2c(NCCCCCCNc3c4c(nc5ccccc35)CCCC4)c3c(nc2c1)CCCC3`: the growth inhibition in test [1] was 51% (active); in test [4], 100% (active). In addition, the inhibition in test [2] was 90% (active); in test [3], 3%. Besides, the result in test [5], in test [6], in test [7] and in test [8] was inactive.

For `O=C(/C=C/c1ccc(Cl)c(Cl)c1)NC1CCC(CN2CCC(c3c[nH]c4ccccc34)CC2)CC1` (configuration not stated), the values for the growth inhibition in test [1] and in test [4] were 85% (active) and 101% (active), respectively. The inhibition in test [2] was 27%; in test [3], 5%. Moreover, the outcome in test [5], in test [6], in test [7] and in test [8] was inactive.

As to `CC[C@H]1CN2CCc3cc(OC)c(OC)cc3[C@@H]2C[C@@H]1C[C@H]1NCCc2c1cc(OC)c(OC)c2Br`, the growth inhibition in test [1] was 97% (active); in test [4] it was 99% (active). The inhibition was 45% in test [2] and -1% in test [3]. The outcome in test [5], in test [6], in test [7] and in test [8] was inactive.

`Clc1ccc2nccc(N3CCC(CN4CCC(c5c[nH]c6ccccc56)CC4)CC3)c2c1`: the growth inhibition in test [1] was 81% (active); in test [4], 101% (active). Also, the inhibition was 46% in test [2] and 4% in test [3]. For the same molecule, the outcome in test [5], in test [6], in test [7] and in test [8] was inactive.

For `CC(C)CNCc1cccc(-c2ccc(CN(C(=O)c3cccs3)C3CCN(Cc4ccccc4)CC3)cc2)c1`, the growth inhibition in test [1] was 40%; in test [4], 85% (active). Also, the inhibition in test [2] is 22%; in test [3], 3%. The outcome in test [5], in test [6], in test [7] and in test [8] was inactive.

Regarding `O=C(Nc1cc(C(F)(F)F)cc(C(F)(F)F)c1)N1CCC(CN2CCC(c3c[nH]c4ccccc34)CC2)CC1`, the growth inhibition in test [1] was 99% (active); in test [4], 100% (active). The inhibition was 42% in test [2] and -1% in test [3]. In addition, the outcome in test [5], in test [6], in test [7] and in test [8] was inactive.

With `CCOc1ccc(CN(CCc2ccc3c(c2)OCO3)Cc2cc(OC)ccc2O)cc1`, the growth inhibition in test [1] is 88% (active); in test [4], 96% (active). Besides, the inhibition was 3% in test [2] and -4% in test [3]. Besides, the outcome in test [5], in test [6], in test [7] and in test [8] was inactive.

For `CC(C)CNCc1cccc(-c2ccccc2CN(C(=O)Nc2ccccc2)C2CCN(Cc3ccccc3)CC2)c1`, the growth inhibition was 68% (active) in test [1] and 100% (active) in test [4]. Also, the inhibition in test [2] is 36%; in test [3], -2%. The outcome in test [5], in test [6], in test [7] and in test [8] was inactive.

`CC[C@H]1CN2CC[C@H]1C[C@H]2[C@H](O)c1cc(-c2ccc(OC(F)(F)F)cc2)nc2ccc(OC)cc12`: the figures for the growth inhibition in test [1] and in test [4] were 99% (active) and 98% (active), respectively. The inhibition in test [2] was 24%; in test [3] it was 0%. Further, the result in test [5], in test [6], in test [7] and in test [8] was inactive.

For `CC(C)CNCc1ccc(-c2cccc(CN(C(=O)NC3CCCCC3)C3CCN(Cc4ccccc4)CC3)c2)cc1`, the growth inhibition in test [1] was 88% (active); in test [4] it was 98% (active). The inhibition in test [2] is 20%; in test [3], 2%. For the same molecule, the result in test [5], in test [6], in test [7] and in test [8] was inactive.

`O=C(/C=C/c1ccc(Cl)c(Cl)c1)NCc1ccc(CN2CCC(c3c[nH]c4ccccc34)CC2)cc1`: the figures for the growth inhibition in test [1] and in test [4] were 86% (active) and 101% (active), respectively. In addition, the inhibition in test [2] was 59% (active); in test [3], -2%. For the same molecule, the result in test [5], in test [6], in test [7] and in test [8] was inactive.

The record behind these values is PubChem BioAssay.
